High-throughput results from PubChem BioAssay.
DRD3 antagonist: blocks the human D3 dopamine receptor; AID 652054; 360,000 tested, 2.5% active; D3R cells, DiscoveRx beta-arrestin luminescence, antagonist mode; active compounds read low; max response, negative = inhibition, %; in the data active means max response below about -50%; inconclusive means no clear call, values can overlap the other calls; further: on the % scale 0 is the no-effect control and ±100 the full control effect
Target sequence (P35462 whole entry, looked up): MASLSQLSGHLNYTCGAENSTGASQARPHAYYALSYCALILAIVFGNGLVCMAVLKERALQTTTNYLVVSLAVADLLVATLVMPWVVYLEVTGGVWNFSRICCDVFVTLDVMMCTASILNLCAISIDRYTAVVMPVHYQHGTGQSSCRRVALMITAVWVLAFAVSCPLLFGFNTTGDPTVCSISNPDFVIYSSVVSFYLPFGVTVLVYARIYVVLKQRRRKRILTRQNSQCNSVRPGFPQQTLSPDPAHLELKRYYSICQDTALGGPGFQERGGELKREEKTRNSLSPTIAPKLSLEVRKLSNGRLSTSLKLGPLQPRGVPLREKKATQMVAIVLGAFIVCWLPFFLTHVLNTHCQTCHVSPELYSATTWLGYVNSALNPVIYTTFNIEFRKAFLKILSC
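Cells plated overnight at 1500 cells/well, then exposed to library compounds with dopamine controls for 90 minutes at 37 degrees C. DiscoveRx reagent added for 30–60 minutes at room temperature; luminescence read, quantitative HTS format.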
D1 antagonist: blocks dopamine activation of the human D1 receptor | P21728 | HEK293 TREx D1 cells, calcium flux, dopamine EC80; active compounds read low | activity change, negative = inhibition, % at 10 µM | 360,000 tested, 3.2% active; in the data active means activity change below about -30%; further: on the % scale 0 is the no-effect control and ±100 the full control effect
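After overnight tetracycline induction at 30 C, force-coupled D1 HEK293 cells took up a no-wash calcium dye at room temperature. Compounds were added and monitored 180 s, and the response to EC80 dopamine was then recorded.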
D3 ag: activates the human D3 dopamine receptor | 410,000 tested, 0.58% active | D3R DiscoveRx beta-arrestin cells, luminescence, 90 min | P35462 | AID 652048 | max activation, %; in the data active means max activation above about 30%; further: 0% is about no effect
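Agonist mode: compounds and dopamine controls were applied to plated cells for 90 min at 37 degrees C after an overnight attachment at 1500 cells/well. Luminescent read-out followed 30 - 60 minutes at room temperature with DiscoveRx detection reagent.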
D1 ag: activates the human D1 dopamine receptor | HEK293 T-REx D1 cells, calcium flux, agonist mode | 360,000 tested, 1% active | P21728 | AID 504660 | activation, % at 2 µM; in the data active means activation above about 30%; further: 0% is about no effect
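Agonism was scored from calcium flux recorded over 180 s (1 read/s) after pintool compound addition, following a 10-cycle baseline. Cells were inducible force-coupled HEK293 TREx D1, plated overnight at 30 C and loaded with no-wash calcium dye.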
D1 PAM: potentiators of human D1 dopamine receptor. AID 504651. HEK293 TREx D1 cells, calcium flux, dopamine EC20 potentiation. P21728. 360,000 tested, 0.036% active. potentiation, % at 10 µM; in the data active means potentiation above about 30%; further: 0% is about no effect
An asterisk follows results filed as active; ! = a repeat was not active. Compounds with a hit are over-represented: about 6% of the library has one in this group of screens.

O=C(Nc1ccc(Cl)cc1)N1CCC(c2ccccc2)C1 (stereo not given) was read as DRD3 antagonist -5, D1 antagonist -33*!, D3 ag -8, D1 ag 10 and D1 PAM -10.
For CN(C)c1ccc(/C=C/C=N/Nc2nc(N3CCOCC3)nc(N3CCOCC3)n2)cc1 the results were DRD3 antagonist 28, D1 antagonist -35*, D3 ag 6, D1 ag -1 and D1 PAM -8.
Screening CCN1CCCC1CNC(=O)c1cc([N+](=O)[O-])c(N(C)C)cc1OC (stereo not given) returned DRD3 antagonist -103*, D1 antagonist -15, D3 ag -28, D1 ag -3 and D1 PAM -11.
For O=C(Nc1ccc2oc(-c3cccnc3)nc2c1)c1ccc(-c2cccc(Cl)c2)o1 the results were D1 antagonist 5, D3 ag -1, D1 ag -1 and D1 PAM 1.
Screening CCC(=NN=C(CC)c1ccccc1O)c1ccccc1O returned DRD3 antagonist 27 and D3 ag 45*.
`Cc1cc2c(c(=O)n1CCc1ccccc1)C(C(C)C)C(C#N)=C(N)O2` (stereo not given) gave DRD3 antagonist 40, D1 antagonist -32*, D3 ag 3, D1 ag 3 and D1 PAM -12.
`C=CCn1c(CNC(=O)c2ccccc2F)nnc1SCC(=O)N1CCOCC1` gave DRD3 antagonist -13, D1 antagonist -2, D3 ag -8, D1 ag 3 and D1 PAM -4.
COc1ccc(NC(=O)c2oc3ccccc3c2NC(=O)Cc2cccs2)cc1 was read as D1 antagonist 1, D3 ag -3, D1 ag -1 and D1 PAM 2.
For CCCC/C(C)=N/NC(=O)CN(c1ccc(Br)cc1)S(=O)(=O)c1ccccc1 the results were DRD3 antagonist -9, D1 antagonist -3, D3 ag -7, D1 ag 3 and D1 PAM -4.
For O=C(CCC(=O)N1CC2CCCN2c2ccccc21)NCc1ccccc1 (stereo not given) the results were D1 antagonist 9, D3 ag -6, D1 ag 1 and D1 PAM -4.
For Cc1ccccc1-n1sc2cc(F)ccc2c1=O the results were DRD3 antagonist -15, D1 antagonist 2, D3 ag -3, D1 ag 32* and D1 PAM 0.
Screening Cc1cc(Cl)c(OCCOCCN2CCC(C)CC2)c(Br)c1 returned DRD3 antagonist -56*, D1 antagonist 7, D3 ag -29, D1 ag 34* and D1 PAM -14.
Screening Cn1nnnc1SCCCNCc1ccc(-c2ccc(F)c(Cl)c2)o1 returned D1 antagonist -15, D3 ag -26, D1 ag 30 and D1 PAM 0.
For c1ccc(CCNc2nnnn2-c2ccccc2)cc1 the results were DRD3 antagonist -14, D1 antagonist -1, D3 ag -13, D1 ag 7 and D1 PAM 8.
For O=C(C1CCCCN1S(=O)(=O)c1ccccc1)N1CCN(Cc2ccccc2)CC1 (stereo not given) the results were DRD3 antagonist inconclusive, D1 antagonist 6, D3 ag -49, D1 ag 0 and D1 PAM -5.
Cc1nc2ccn(Cc3ccco3)c(=O)c2cc1C(=O)Nc1ccc(F)cc1 was read as D1 antagonist 1, D3 ag -1, D1 ag 0 and D1 PAM -8.
For CCN(CC)CC1C(=O)N(c2ccc(OC)cc2)C1c1ccccc1 (stereo not given) the results were DRD3 antagonist 3, D1 antagonist -39*, D3 ag -4, D1 ag 8 and D1 PAM -5.
Screening Cc1nc2c(c(=O)c3ccccc3n2C)c(=O)n1-c1ccccc1 returned DRD3 antagonist -10, D1 antagonist 19, D3 ag -10, D1 ag 1 and D1 PAM -4.
O=C1C=CC(=O)N1c1ccc(OC(F)F)cc1 was read as DRD3 antagonist -55*, D1 antagonist -8, D3 ag -20, D1 ag 0 and D1 PAM -6.
For CCN(c1ccccc1)c1nnc(NC(=O)Nc2cccc(Cl)c2C)s1 the results were D1 antagonist -3, D3 ag -3, D1 ag -1 and D1 PAM -2.
CC(=O)c1cccc(N(CC(=O)NC2CCCC2)C(=O)c2csnn2)c1 was read as DRD3 antagonist -7, D1 antagonist -39*, D3 ag -6 and D1 ag 10.
